Data on eight compounds can be found in PubChem BioAssay.

The structures appear in SMILES notation. Active and inactive are the calls of the source.

The nature of test [1]: E. coli DRC41 culture turbidity changes, primary screen, E. coli filamentation inducer project, strain DRC41, OD650, 48 h (AID 1152).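 Also: E. coli MC1000 strain DRC41 lacking acrAB efflux pump and sulA.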 To be noted: E. coli DRC41 (acrAB sulA), higher = more signal, called active from +8 up or from −8 down.
Test [2] can be described thus: small-molecule binders of probe aLefty1, primary screen, biochemical, small-molecule microarray, 635/667 nm fluorescence (AID 1153).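 Also: score merges spot fluorescence with signal-to-noise ratio from the scanned slide images.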 Particulars: higher = more signal.
Test [3] in a line: PSAC antagonists in infected red cells, primary screen, cell-based, P. falciparum Indochina, OD700, 1 h (AID 1154). Particulars: P. falciparum Indochina infected RBC osmotic lysis, higher = more signal, called active from +8 up or from −8 down.
The nature of test [4]: PSAC antagonists in infected red cells, primary screen, cell-based, P. falciparum Indochina, OD700, 2 h (AID 1155).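 Also: lysis reports solute entry through the parasite surface anion channel PSAC; channel blockers reduce lysis of infected cells.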 Particulars: P. falciparum Indochina infected erythrocytes, osmotic lysis OD700; higher = more signal, called active from +8 up or from −8 down.
The nature of test [5]: osmotic lysis modulators in infected erythrocytes, primary screen, PSAC antagonist project, cell-based, P. falciparum Indochina, OD700, 3 h (AID 1156). Particulars: higher = more signal, called active from +8 up or from −8 down.
Test [6] can be described thus: PSAC antagonists in infected red cells, primary screen, cell-based, P. falciparum Indochina, OD700, 18 h (AID 1157). Particulars: P. falciparum Indochina infected erythrocytes, osmotic lysis OD700, 18 h; higher = more signal, called active from +8 up or from −8 down.
Test [7] is described as follows: modulators of S6 phosphorylation in cells, primary screen, cell-based, A549, cytoblot, luminescence, serum-stimulated (AID 1158).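 Also: serum-stimulated A549 lung adenocarcinoma cells; signal is phosphorylated S6 detected by cytoblot immunostaining with HRP secondary.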 Particulars: A549 phospho-S6 cytoblot, 5 h, higher = more signal.
Test [8] deals with NADPH oxidase 2 (Homo sapiens) (UniProt P04839). Nature of the test: NOX2-dependent H2O2 signal modulators, primary screen, NOX inhibitor project, cell-based, HEK293-NOX2, PMA-stimulated, Amplex Red fluorescence (AID 1159). Also: test concentration not given here. Particulars: 45 min, higher = more signal, called active from +8 up or from −8 down.
The target of test [9] is NADPH oxidase 4 (Homo sapiens) (UniProt Q9NPH5). Nature of the test: NOX4-dependent H2O2 signal modulators, primary screen, NOX inhibitor project, cell-based, HEK293-NOX4, tetracycline-induced, Amplex Red fluorescence (AID 1160). To be noted: 45 min, higher = more signal, called active from +8 up or from −8 down.
For test [10], the target named is NADPH oxidase 5 (Homo sapiens) (UniProt Q96PH1). Nature of the test: NOX5-dependent H2O2 signal modulators, primary screen, NOX inhibitor project, cell-based, HEK293-NOX5, Amplex Red fluorescence (AID 1161). To be noted: HEK293-NOX5, ionomycin, 45 min, higher = more signal.
The nature of test [11]: A549 cell viability effects, profiling panel, calcein-AM fluorescence, 48 h, basal (AID 1162). Also: test concentration not given here. Particulars: higher = more signal.
A short description of test [12]: adipocyte viability effects, profiling panel, cell-based, 3T3-L1 adipocytes, calcein-AM fluorescence, 48 h, basal (AID 1163). Also: test concentration not given here. Particulars: 3T3-L1 adipocytes viability, higher = more signal.
A short description of test [13]: HepG2 cell viability effects, profiling panel, calcein-AM fluorescence, 48 h, basal (AID 1164). Also: test concentration not given here. To be noted: higher = more signal.
Test [14] in a line: MM1S cell viability effects, profiling panel, calcein-AM fluorescence, 48 h, basal (AID 1165).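 Also: viability of MM1S multiple myeloma cells under basal unstimulated conditions; test concentration not given here.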 Particulars: higher = more signal.
A short description of test [15]: basal RPMI8226 viability, no added stimulus, profiling panel, cell-based, calcein-AM fluorescence, 48 h, PK04 Diversity Set (AID 1166).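 Also: cells grown under basal conditions without added stimulus; test concentration not given here.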 To be noted: RPMI8226 myeloma viability, higher = more signal.
Test [16] can be described thus: basal HepG2 mitochondrial membrane potential changes, profiling panel, cell-based, JC-1 fluorescence, 24 h, 100 nL compound (AID 1167). Also: test concentration not given here. To be noted: higher = more signal.
Test [17] in a line: basal 3T3-L1 adipocyte mitochondrial potential changes, profiling panel, cell-based, JC-1 fluorescence, 3T3-L1 adipocytes, 24 h, 100 nL compound (AID 1168). Also: test concentration not given here. Particulars: JC-1 mitochondrial fluorescence, higher = more signal, called active from +8 up or from −8 down.
The nature of test [18]: basal RPMI8226 mitochondrial membrane potential changes, profiling panel, cell-based, JC-1 fluorescence, 24 h, 100 nL compound (AID 1169). Also: test concentration not given here. To be noted: RPMI8226 myeloma, JC-1 mitochondrial potential fluorescence, higher = more signal.
Test [19] in a line: basal MM1S mitochondrial membrane potential changes, profiling panel, cell-based, JC-1 fluorescence, 24 h, 100 nL compound (AID 1170). Also: test concentration not given here. Particulars: higher = more signal.
A short description of test [20]: A549 lung cancer cell viability effects, profiling panel, resazurin fluorescence, 24 h, PK04 Diversity Set (AID 1171). Also: test concentration not given here. To be noted: higher = more signal, called active from +8 up or from −8 down.

Chain of NADPH oxidase 5 (Homo sapiens) (Q96PH1 whole entry, looked up): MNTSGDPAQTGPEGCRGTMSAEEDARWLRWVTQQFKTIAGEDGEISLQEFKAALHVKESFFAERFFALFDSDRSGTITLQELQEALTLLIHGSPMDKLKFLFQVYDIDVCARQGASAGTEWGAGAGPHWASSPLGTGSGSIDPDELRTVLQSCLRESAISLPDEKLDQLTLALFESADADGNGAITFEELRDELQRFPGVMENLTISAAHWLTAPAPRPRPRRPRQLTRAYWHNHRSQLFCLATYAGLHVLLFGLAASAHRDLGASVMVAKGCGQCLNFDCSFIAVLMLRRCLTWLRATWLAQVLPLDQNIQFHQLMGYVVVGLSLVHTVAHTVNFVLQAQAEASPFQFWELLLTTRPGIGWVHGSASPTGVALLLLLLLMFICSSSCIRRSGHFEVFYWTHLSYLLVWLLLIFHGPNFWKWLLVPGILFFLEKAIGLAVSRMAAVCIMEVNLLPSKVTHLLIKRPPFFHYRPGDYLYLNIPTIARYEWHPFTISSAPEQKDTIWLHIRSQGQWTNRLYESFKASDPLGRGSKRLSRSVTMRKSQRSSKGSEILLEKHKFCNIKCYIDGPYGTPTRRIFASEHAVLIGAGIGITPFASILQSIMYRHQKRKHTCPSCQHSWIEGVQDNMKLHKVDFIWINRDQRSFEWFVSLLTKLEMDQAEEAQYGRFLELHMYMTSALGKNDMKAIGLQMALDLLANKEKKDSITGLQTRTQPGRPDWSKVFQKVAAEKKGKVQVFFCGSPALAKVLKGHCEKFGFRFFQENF
Chain of NADPH oxidase 2 (Homo sapiens) (P04839 whole entry, looked up): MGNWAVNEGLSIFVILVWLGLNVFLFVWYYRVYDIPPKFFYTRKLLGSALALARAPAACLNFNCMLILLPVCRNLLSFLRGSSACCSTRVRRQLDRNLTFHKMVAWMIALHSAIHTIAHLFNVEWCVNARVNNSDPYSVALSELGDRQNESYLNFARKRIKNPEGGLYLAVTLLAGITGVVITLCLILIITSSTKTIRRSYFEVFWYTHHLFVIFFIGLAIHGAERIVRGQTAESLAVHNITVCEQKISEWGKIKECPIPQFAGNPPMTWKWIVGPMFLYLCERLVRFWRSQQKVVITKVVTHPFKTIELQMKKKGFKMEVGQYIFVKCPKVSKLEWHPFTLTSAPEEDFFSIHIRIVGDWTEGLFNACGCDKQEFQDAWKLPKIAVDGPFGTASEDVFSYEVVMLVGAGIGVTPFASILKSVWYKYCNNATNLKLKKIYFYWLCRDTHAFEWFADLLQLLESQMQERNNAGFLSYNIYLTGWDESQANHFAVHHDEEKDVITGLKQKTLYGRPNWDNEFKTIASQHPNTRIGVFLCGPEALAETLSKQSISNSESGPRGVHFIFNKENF
Chain of NADPH oxidase 4 (Homo sapiens) (Q9NPH5 whole entry, looked up): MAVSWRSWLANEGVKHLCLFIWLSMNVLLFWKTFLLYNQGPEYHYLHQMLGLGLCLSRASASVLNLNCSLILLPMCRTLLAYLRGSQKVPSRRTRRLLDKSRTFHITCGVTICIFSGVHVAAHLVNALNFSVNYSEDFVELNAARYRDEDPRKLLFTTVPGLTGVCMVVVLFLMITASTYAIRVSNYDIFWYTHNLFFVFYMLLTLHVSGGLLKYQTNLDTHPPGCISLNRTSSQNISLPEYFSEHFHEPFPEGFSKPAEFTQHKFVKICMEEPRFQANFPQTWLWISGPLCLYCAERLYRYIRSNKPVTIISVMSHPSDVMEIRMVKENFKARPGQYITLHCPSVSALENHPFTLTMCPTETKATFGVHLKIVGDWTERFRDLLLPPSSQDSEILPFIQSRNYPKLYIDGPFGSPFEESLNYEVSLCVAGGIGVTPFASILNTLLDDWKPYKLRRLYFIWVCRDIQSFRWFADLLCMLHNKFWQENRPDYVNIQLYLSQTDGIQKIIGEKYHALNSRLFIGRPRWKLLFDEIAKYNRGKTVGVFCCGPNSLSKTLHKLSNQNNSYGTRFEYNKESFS

On to `O=C1[C@]2(CO)C=C(Br)[C@@H](C[C@@H]2c2ccccc2)[C@@]12CO2`, for which the z-score in [1] is 0.168 (inactive); in [3], 0.0883 (inactive); in [4], 0.0579 (inactive); in test [5], -0.533 (inactive); in [6] it was -0.187 (inactive); in [7] it was -0.364. Further, the z-score in test [8] was 0.538 (inactive); in [9], 0.662 (inactive); in test [10], -0.211; in [11], -0.425; in test [12], 0.364; in test [13], -0.421. The z-score is -2.22 in test [14]; -2.68 in test [15]; -1.66 in test [16]; -0.435 (inactive) in [17]; 0.278 in [18]; -1.14 in [19]. In [20], the z-score is 0.359 (inactive). In addition, in test [2], the composite z-score was -0.188.

Take `CO[C@H]1O[C@H](CO)[C@@H](OC(=O)Nc2ccc3c(c2)OCO3)[C@H](OC(=O)Nc2ccccc2)[C@H]1OC(=O)Nc1ccccc1`: the z-score in test [1] is -0.495 (inactive); in [3], 4.11 (inactive); in [4], 0.777 (inactive); in test [5] it was 0.756 (inactive); in test [6] it was 0.421 (inactive); in test [7] it was 0.258. In addition, the z-score in test [8] was -6.93 (inactive); in test [9], -0.649 (inactive); in [10], -2.08; in test [11] it was -2.08; in [12] it was 1.11; in test [13], -2.7. The z-score in test [14] was -1.67; in [15], -2.56; in test [16], -0.812; in [17], 1.42 (inactive); in [18], -0.442; in [19], -1.37. Moreover, the z-score in test [20] is -3.25 (inactive). In addition, the composite z-score in test [2] is 0.227.

For the compound `CC(C)(C)N1CC=CC23O[C@@H]4/C=C\CCCOC(=O)C4[C@H]2C(=O)N(CCO)[C@@H]3C1=O` (stereo not given in full), the z-score is 0.583 (inactive) in test [1]; 0.806 (inactive) in [3]; 1.01 (inactive) in test [4]; 0.17 (inactive) in test [5]; 0.603 (inactive) in [6]; -0.495 in [7]. Moreover, the z-score in test [8] is 1.58 (inactive); in [9], 0.0377 (inactive); in test [10], 2.17; in test [11] it was -0.612; in test [12], 1.15; in test [13], -0.664. Besides, the z-score in [14] is 0.889; in test [15], -0.689; in test [16] it was -0.388; in [17], -0.79 (inactive); in test [18] it was -0.0669; in test [19], 1.11. For the same compound, the z-score in test [20] was -0.876 (inactive). Besides, the composite z-score in [2] was -0.552.

With `COc1ccc(CCN2C(=O)[C@@]3(Cc4ccccc42)c2ccccc2C(=O)N(Cc2ccccc2Cl)[C@H]3c2ccc(CO)cc2)cc1`, the z-score in [1] was 0.641 (inactive); in test [3], 2.59 (inactive); in test [4], 0.346 (inactive); in [5], 0.679 (inactive); in [6], 0.425 (inactive); in test [7] it was 0.306. Further, the z-score is 1.3 (inactive) in test [8]; -1.49 (inactive) in test [9]; 1.28 in test [10]; 0.517 in test [11]; -0.0827 in [12]; 0.589 in test [13]. The z-score was 0.23 in [14]; -0.441 in [15]; 0.308 in [16]; -0.106 (inactive) in test [17]; -0.316 in test [18]; 0.256 in [19]. Moreover, the z-score in test [20] is -0.343 (inactive). Besides, in test [2], the composite z-score stood at 0.0844.

Consider `COCCOC(=O)N1C(=O)[C@@]2(c3cc(C#CCNC(N)=O)ccc31)[C@H](c1ccccc1OCCO)N1[C@H](c3ccccc3)[C@H](c3ccccc3)OC(=O)[C@H]1[C@@H]2C(N)=O`, for which the z-score is -0.816 (inactive) in test [1]; 4.2 (inactive) in test [3]; 0.655 (inactive) in [4]; 0.4 (inactive) in test [5]; 0.344 (inactive) in test [6]; -0.463 in [7]. For the same compound, the z-score was 2.29 (inactive) in test [8]; -0.672 (inactive) in test [9]; -0.584 in [10]; -0.0052 in test [11]; -0.131 in test [12]; -0.617 in test [13]. The z-score is -0.456 in [14]; 0.0352 in test [15]; -1.83 in [16]; 0.369 (inactive) in [17]; -0.115 in [18]; -1.08 in [19]. In test [20], the z-score was 0.0565 (inactive). In test [2], this compound returned a composite z-score of -0.111.

Consider `Cc1ccccc1C(O)C1C=CC2C(=O)N(C)C(=O)C2N1Nc1ccccc1` (stereo not given), for which the z-score in test [1] was -1.71 (inactive); in test [3], 1.15 (inactive); in test [4], 0.737 (inactive); in test [5] it was -0.0787 (inactive); in [6], 1.1 (inactive); in [7], -0.711. The z-score in test [8] was -1.39 (inactive); in [9] it was -4.19 (inactive); in test [10] it was -2.72; in test [11] it was 0.262; in [12], -1.23; in test [13] it was -0.284. Moreover, the z-score in [14] is -0.143; in test [15], -0.272; in test [16], -1.96; in test [17], -1.19 (inactive); in [18], -0.317; in test [19], -0.00815. In addition, in test [20], the z-score is -0.621 (inactive). The composite z-score in test [2] turned out to be 0.274.

With `CCCN1C(=O)[C@]2(COC(c3ccc(OCCCO)cc3)=N2)Cc2ccccc21`, the z-score is -0.516 (inactive) in [1]; 16.9 (active) in test [3]; 2.23 (inactive) in test [4]; 2.31 (inactive) in test [5]; 0.741 (inactive) in test [6]; -0.0824 in test [7]. Also, the z-score in test [8] was -0.248 (inactive); in test [9], -0.0403 (inactive); in test [10] it was -1.42; in [11], -0.78; in test [12] it was 0.585; in test [13] it was 0.302. In addition, the z-score in test [14] is -1.6; in [15] it was -0.688; in [16], -0.0681; in test [17], -0.919 (inactive); in [18] it was 0.391; in test [19] it was 0.148. The z-score in [20] was 0.212 (inactive). Also, the composite z-score in test [2] came out at 0.0927.

As for `C=CCOC(=O)[C@@H]1[C@H]2C(=O)O[C@H](c3ccccc3)[C@H](c3ccccc3)N2[C@H](c2ccc(OCCOC(=O)[C@@H]3C[C@@H]4C(=O)NCC(=O)N4[C@@H]3c3cccc(OCCO)c3)cc2)[C@@]12C(=O)Nc1ccc(I)cc12`, the z-score in test [1] was -0.407 (inactive); in [3], 2.11 (inactive); in test [4] it was 0.636 (inactive); in [5], 1.64 (inactive); in test [6], 0.572 (inactive); in test [7], -0.5. For the same compound, the z-score was 1.72 (inactive) in [8]; 1.19 (inactive) in test [9]; 1.37 in test [10]; 0.0646 in test [11]; 0.904 in [12]; 0.646 in test [13]. The z-score in test [14] is -0.0922; in test [15] it was 0.129; in test [16], -0.941; in test [17] it was 1.47 (inactive); in test [18], -0.446; in [19], -1.08. In addition, the z-score in test [20] is 0.0716 (inactive). Also, the composite z-score in [2] was determined as 0.42.
